Data as given in PubChem BioAssay AID624330 (Southern Research Specialized Biocontainment Screening …, 2012).
The campaign covered roughly 340,000 compounds. About 2,100 (0.62%) were called active.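 The calls were made as follows: active = first-screen hits whose inhibition reached a set limit at any dose in the follow-up dose series; inconclusive = inhibition above the set first-screen limit but never retested; inactive = the rest.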 These entries were drawn from the full list. Entries with a potency or affinity are not part of this list.

Molecular target: Rac GTPase-activating protein 1 (Homo sapiens) (UniProt Q9H0H5)
Experiment: blockers of MgcRacGAP-driven Rac1 GTP hydrolysis – biochemical, ADP Hunter fluorescence, primary and confirmatory, confirmation (AID 624330);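 also: fluorescence reports GDP produced by GAP-driven GTP hydrolysis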
Details: MgcRacGAP-stimulated Rac1 GTP hydrolysis, at 30 µM, stronger effect = higher value, GST-tagged Rac1 F28L mutant substrate

Sequence of Rac GTPase-activating protein 1 (Homo sapiens) (Q9H0H5 whole entry, looked up): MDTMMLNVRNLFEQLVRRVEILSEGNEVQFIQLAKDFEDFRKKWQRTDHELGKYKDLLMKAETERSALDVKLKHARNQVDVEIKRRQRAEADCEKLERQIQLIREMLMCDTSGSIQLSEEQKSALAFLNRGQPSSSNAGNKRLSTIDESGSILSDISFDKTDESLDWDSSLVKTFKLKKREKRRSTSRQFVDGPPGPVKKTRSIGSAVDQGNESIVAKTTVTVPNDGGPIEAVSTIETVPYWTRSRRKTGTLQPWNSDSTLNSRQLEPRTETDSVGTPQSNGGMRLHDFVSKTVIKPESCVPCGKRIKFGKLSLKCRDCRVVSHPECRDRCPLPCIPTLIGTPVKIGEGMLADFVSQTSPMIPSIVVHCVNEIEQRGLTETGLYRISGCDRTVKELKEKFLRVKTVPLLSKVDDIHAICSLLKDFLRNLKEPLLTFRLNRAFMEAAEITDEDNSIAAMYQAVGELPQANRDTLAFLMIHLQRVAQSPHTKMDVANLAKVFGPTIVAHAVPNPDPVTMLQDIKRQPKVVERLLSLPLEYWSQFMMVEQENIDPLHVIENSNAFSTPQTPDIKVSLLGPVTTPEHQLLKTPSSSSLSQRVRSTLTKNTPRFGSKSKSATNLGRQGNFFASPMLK

inhibition, inactive:
CCc1noc(C)c1C(=O)Nc1cccc2ncccc12 3.52%, O=C(COC(=O)Cc1ccc(Cl)cc1)NCc1cccs1 6.22%, COC(=O)c1ccccc1COn1c(=O)c(C)[n+]([O-])c2ccccc21 6.87%, CSc1nc(C)c2c(n1)N(c1ccc(F)cc1)CC2 11.7%, COc1ccc(N2CCc3c(C)nc(SC)nc32)cc1 2.67%, Cc1ccc(Cl)cc1N1CCN(S(=O)(=O)N2CCCCC2)CC1 8.42%, CN(C)S(=O)(=O)c1cccc(C(=O)NCCc2ccccc2)c1 10.5%, CN(c1ccccc1)S(=O)(=O)c1cccc(C(=O)NCc2ccccc2)c1 5.13%, CC(C)(C)NC(=O)C(c1ccccn1)N(C(=O)c1csnn1)C1CCCCC1 (stereo unspecified) 2.75%, CCOC(=O)C1(Cc2ccccc2)CCN(Cc2csc(C(C)=O)c2)CC1 3.47%, O=C(CCCC(=O)c1ccccc1)Nc1ccc(F)cc1 4.81%, CC(=O)c1ccc(NC(=O)CCCC(=O)c2ccccc2)cc1 8.95%, O=C(CC(c1ccccc1)c1ccccc1)Nc1ccc(C(=O)O)cc1 13.2%, CC(=O)Nc1ccc(NC(=O)CC(c2ccccc2)c2ccccc2)cc1 11.3%, Cc1c(OCC(=O)N[C@@H](CSCc2ccccc2)C(=O)O)ccc2c3c(c(=O)oc12)CCC3 4.52%, CC(=O)c1cccc(-c2ccc3c(=O)[nH]c(Nc4ccccc4)cc3c2)c1 0.61%, COc1cc(-c2cc(-c3ccccc3)nc(SCC(=O)Nc3nccs3)c2C#N)cc(OC)c1OC -0.01%, CCS(=O)(=O)Nc1cccc(C2=NN(S(=O)(=O)c3ccc(C)cc3)C(c3cccs3)C2)c1 (stereo unspecified) -1.77%, CN1OC[C@@H]2CN(C(=O)CCc3ccccc3)[C@H](c3cccc(-c4ccc(C#N)cc4)c3)C[C@@H]21 4.81%, O=C(N1CCOCC1)N1CCN(C(c2ccccc2)c2ccccc2)CC1 5.11%, CC(C)Cc1nc(SCC(=O)NCC2CCCO2)c2c(=O)n(C)c(=O)n(C)c2n1 (stereo unspecified) 5.52%, Cc1cc(C)c(C)c(S(=O)(=O)N2CCN(C)CC2)c1C 9.5%, Cc1ccc(S(=O)(=O)N2CCN(CC(=O)N3CCOCC3)CC2)cc1 6.79%, COc1cccc(N2CCN(S(=O)(=O)c3ccc4ccccc4c3)CC2)c1 -3.05%, Cc1ccc(N2CCN(S(=O)(=O)c3ccc(C)cc3)CC2)cc1 8.85%, CC(=O)c1ccc(N2CCN(S(=O)(=O)c3ccc4ccccc4c3)CC2)cc1 1.69%, Cc1cc(C)c(C)c(S(=O)(=O)N2CCC(C(=O)N3CCN(c4ccc(F)cc4)CC3)CC2)c1C 3.44%, Cc1cc(C)c(C)c(S(=O)(=O)N2CCN(c3ccccn3)CC2)c1C 6.39%, Cc1ccc(C(=O)O)cc1S(=O)(=O)N1CCC(C(=O)O)CC1 3.35%, CCOc1cc(/C=C(\C#N)C(=O)Nc2ccccc2C(=O)O)ccc1OC(=O)c1ccc(C)cc1 12.7%, CCOC(=O)C1=C(N)n2c(s/c(=C\c3cccnc3)c2=O)=C(C#N)C1c1cccnc1 (stereo unspecified) 9.67%, CCOc1ccc(NC(=O)CN2CC(c3ccccc3)CC2=O)cc1 (stereo unspecified) 1.86%, CSc1cc(N2CCOCC2)nc(-c2ccccc2Cl)n1 2.89%, CCN1C(=O)[C@H]2[C@@H](c3ccc(-c4ccc(F)cc4)c(OC)c3)N[C@@](Cc3ccccc3)(C(=O)OC)[C@H]2C1=O 0.02%, OC(CN1CCN(C(c2ccccc2)c2ccccc2)CC1)c1ccccc1 (stereo unspecified) 8.44%, O=C(NCc1cccc(Cl)c1)C1CCC(=O)N(CCCN2CCCC2=O)C1 (stereo unspecified) 10.9%, CN(C(=O)c1cccc(C#CC(C)(C)O)c1)C1CCCN(Cc2ccccc2F)C1 (stereo unspecified) -6.83%, O=C(CSc1ccccc1)N1CCN(c2ccccc2)CC1 10.2%, COc1ccc(N2CCN(C(=O)CSc3ccccc3)CC2)cc1 17.2%, Cc1cnc(CNC(=O)c2ccc3oc(C(C)C)nc3c2)[nH]1 -0.66%, Cc1cc(Cl)cc(Br)c1OCCCCn1cncn1 15.5%, Cc1cc(Cl)c(OCCCn2cncn2)c(Br)c1 13.1%, O=c1c2ccccc2nnn1-c1ccccc1[N+](=O)[O-] 10.5%, COc1cc(C(=S)N2CCCC2)ccc1O 24.9%, COc1cc(C(=S)N2CCCCC2)ccc1O 13.6%, O=C(OCc1ccccc1)N1CCC2CC1c1cc(N3CCNCC3)ccc12 (stereo unspecified) 10.7%, Cn1c(=O)[nH]c(=O)c2c1nc(N1CCCCCC1)n2Cc1cccc2ccccc12 12.6%, CCOC(=O)C(Cc1ccccc1)NC(C)=O (stereo unspecified) -0.49%, CC(=O)NC(Cc1ccccc1)C(C)=O (stereo unspecified) 8.26%, COc1cc(CCC(=O)Nc2nnc(-c3cccnc3)s2)cc(OC)c1OC 9%, Clc1cc(NCc2cccs2)ccc1N1CCOCC1 14.1%, COC(=O)c1cc(NC(=O)c2cccs2)ccc1N1CCOCC1 8.25%, COC(=O)c1cc(NCc2c(F)cccc2Cl)ccc1N1CCOCC1 23.3%, O=C(O)c1cc(NCc2cccs2)ccc1N1CCOCC1 8.2%, CCOC(=O)c1cc(NC(=O)c2cccs2)ccc1N1CCOCC1 10.9%, COc1ccccc1CNc1ccc(N2CCOCC2)c(C(=O)O)c1 11.4%, CC(C)[C@H](NC(=O)c1ccccc1)C(=O)OCC(=O)N1CC2(C)CC1CC(C)(C)C2 (stereo partly specified) -5.69%, Cc1ccc(S(=O)(=O)N2CCN(c3nc(CN4CCCC4)nc4sc(C)c(C)c34)CC2)cc1 6.41%, CC(C)OC(=O)CSc1nnc(-c2ccc(Cl)cc2Cl)o1 9.06%, O=C1OCCC1=COCCCCCOC=C1CCOC1=O 3.03%, N#Cc1ccccc1NC(=O)CSc1n[nH]c(=O)n1C1CC1 -2.21%, COc1ccccc1CN1CCNC(=O)C1CC(=O)NCCc1cnccn1 (stereo unspecified) 4.17%, COc1ccccc1/C=N/NC(=O)C(C)Cn1cnc2ccccc21 (stereo unspecified) 2.07%, COc1cc(NC(c2ccccc2)c2ccccc2)cc(OC)c1OC 11%, COc1cc(C(=O)NC(c2ccccc2)c2ccccc2)cc(OC)c1C 2.28%, O=C(OCC(=O)N1CCN(S(=O)(=O)c2ccc(Cl)cc2)CC1)c1cccc(OC(F)F)c1 5.16%, O=C(c1ccc(O)c(Br)c1)c1cc(Br)ccc1O 4.27%, O=C(CCNC(=O)c1ccco1)Nc1ccccc1OC(F)F 5.22%, CCCC1=Nc2cc(C(=O)NCCCN3CCOCC3)ccc2Sc2ccccc21 10.2%, CCOc1ccc(NC(C)c2cc(Cl)ccc2O)cc1 (stereo unspecified) 15.5%, CC(Nc1ccc(Cl)cc1)c1cc(Cl)ccc1O (stereo unspecified) 7.06%, COC(=O)c1ccc(Nc2nc(-c3ccncc3)nc3ccccc23)cc1 4.52%, CCN1CCN(C(=O)C2CCN(C(=O)c3cc4sccc4n3CC)CC2)CC1 9.89%, O=C(C1CCC1)N1CCN(c2cccc(C(F)(F)F)c2)CC1 0.34%, Oc1ccc(N=Nc2cccc(C(F)(F)F)c2)cc1C=Nc1ccc(N2CCOCC2)cc1 9.72%, FC(F)(F)c1cccc(CN2CCCCCC2)c1 26.2%, FC(F)(F)c1cccc(N2Cc3ccccc3C2)c1 11.1%, CN1CCC(N2CCN(c3cccc(C(F)(F)F)c3)CC2)CC1 5.09%, O=C(N/N=C/c1ccccc1O)c1cccc(C(F)(F)F)c1 -1.42%, O=C(C1=C(O)C(=O)N(CCN2CCOCC2)C1c1ccccn1)c1cccs1 (stereo unspecified) 8.66%, COc1cc2c(cc1NC(=O)c1ccc(C)c([N+](=O)[O-])c1)oc1ccccc12 8.23%, CN(C)S(=O)(=O)c1ccc(C(=O)Nc2cccc(C(=O)O)c2)cc1 -1.04%, CCN(CC(=O)N1CCCCC1)S(=O)(=O)c1ccccc1 5.64%, CCOC(=O)C1CCN(C(=O)c2cccc(S(=O)(=O)N3CCc4ccccc43)c2)CC1 3.11%, CCCCNC(=O)C(CC)Sc1nc2sc(C(=O)OC)c(C)c2c(=O)n1N (stereo unspecified) 9.24%, CCCCOC(=O)c1nc(Cl)c(Cl)c(N)c1Cl -9.26%, O=C1C=C(Nc2ccc(Cl)cc2)CC(c2ccco2)C1 (stereo unspecified) 5.91%, O=C1C=C(Nc2cccc(O)c2)CC(c2ccco2)C1 (stereo unspecified) 9.63%, Oc1[nH]c2ccccc2c1N=Nc1ccc(F)cc1 4.29%, O=C(O)c1ccc(N=Nc2c(O)[nH]c3ccccc23)cc1 5.98%, CCN1CCN(S(=O)(=O)c2ccc(S(=O)(=O)NCC3CCCO3)cc2)CC1 (stereo unspecified) 1.86%, CCN1CCN(C(=O)NC2CCCCC2)CC1 30.1%, Cc1ccc[n+](CC(=O)c2ccc(Br)cc2)c1C -7.12%, Nc1ccccc1C=C1Cc2ccccc2C1=O 3.76%, CC(C)c1ccc(OCC(=O)NCc2ccco2)cc1 6.29%, O=C(NCc1ccco1)c1ccc(COc2ccc(Cl)cc2)cc1 -1.23%
